Test results taken from PubChem BioAssay (NCI).
About 83,000 compounds went through this panel and 20% of them were active in at least one assay; those are over-represented in the sample as a whole.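 How to read the values: 0–100, growth inhibition (40 = 60% inhibited); 0, no net growth; -100 to 0, cell death (-40 = 40% of starting cells died; -100 = all dead).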 Values without a mark were called inactive. Active and inactive are the calls of the source. How the source made its calls: active means growth percent below 10; inactive means the rest.

Key:
Test in all cases: NCI-60 one-dose screen, 48 h (100 = growth as untreated, 0 = no growth, -100 = all killed)
Conditions in all cases: 10 µM unless noted
SR leukemia = system: SR leukemia
RPMI-8226 leukemia = system: RPMI-8226 leukemia
OVCAR-8 ovarian = system: OVCAR-8 ovarian
OVCAR-5 ovarian = system: OVCAR-5 ovarian
OVCAR-4 ovarian = system: OVCAR-4 ovarian
SK-OV-3 ovarian = system: SK-OV-3 ovarian
IGROV1 ovarian = system: IGROV1 ovarian
OVCAR-3 ovarian = system: OVCAR-3 ovarian
HS 578T breast = system: HS 578T breast
NCI/ADR-RES ovarian = system: NCI/ADR-RES ovarian

| Structure (SMILES) | growth (SR leukemia) | growth (RPMI-8226 leukemia) | growth (OVCAR-8 ovarian) | growth (OVCAR-5 ovarian) | growth (OVCAR-4 ovarian) | growth (SK-OV-3 ovarian) | growth (IGROV1 ovarian) | growth (OVCAR-3 ovarian) | growth (HS 578T breast) | growth (NCI/ADR-RES ovarian) |
| --- | --- | --- | --- | --- | --- | --- | --- | --- | --- | --- |
| O=C(NCCNc1nccc(Nc2ccc(S(=O)(=O)Nc3ccccn3)cc2)n1)c1cccc([N+](=O)[O-])c1 | 84.7% | 96.1% | 104% | 93% | 89.9% | 100% | 106% | 108% | 108% | 104% |
| [O-]/[N+](=C\c1ccc(-n2cc(Cc3ccccc3Cc3cn(-c4ccc(/C=[N+](/[O-])c5ccccc5)cc4)nn3)nn2)cc1)c1ccccc1 | 95% | 103% | 103% | 112% | 99.3% | 106% | 95.4% | 102% | 110% | 97.6% |
| C=C(C)[C@@H]1CC[C@]2(C(=O)O)CC[C@]3(C)[C@H](CC[C@@H]4[C@@]5(C)CCC(NC(=O)c6cccc(OC(C)=O)c6OC(C)=O)C(C)(C)[C@@H]5CC[C@]43C)[C@@H]12 (stereo not given in full) | 3.23% (active) | -17.8% (active) | 10.7% | 1.76% (active) | 12.9% | 6.71% (active) | 5.12% (active) | 11.8% | 15.8% | 8.44% (active) |
| COc1ccc2[nH]c(C(=O)N3CCN(C(=O)OCc4ccc5c(Cl)cc(Cl)c(O)c5n4)CC3)cc2c1 | 2.29% (active) | -27.9% (active) | -64.1% (active) | -88.7% (active) | -69.5% (active) | 44.7% | -96.4% (active) | -97.3% (active) | -15.1% (active) | -2.44% (active) |
| Fc1cc2c(cc1Cl)N(c1ncnc3ccc(-c4ccc5n[nH]nc5c4)cc13)CC2 | 66.8% | 92% | 85.6% | 76.5% | 81.3% | 95.6% | 32.2% | 69% | 58.2% | 87.3% |
| Cn1cc(C(=O)c2nc(-c3c[nH]c4ccccc34)no2)c2cc(F)ccc21 | 11.2% | 37.5% | 49.3% | 68.3% | 69.8% | 43.3% | 32.5% | 0.717% (active) | 44.8% | 36.5% |
| Oc1c(Br)cc(Br)c2ccc(Cn3cc(-c4ccccc4C(F)(F)F)nn3)nc12 | 2.33% (active) | 45.4% | 92.9% | 100% | 79.4% | 116% | 107% | 51.5% | 105% | 105% |
| CS(=O)(=O)c1ccc(-c2cnn3ccc(-c4cccc(S(=O)(=O)C5CC5)c4)nc23)cc1 | 49.3% | 49.1% | 43.7% | 68.7% | 67.9% | 32.2% | 13.1% | 54.7% | 45.5% | 71.8% |
| COc1cc2ncnc(Nc3ccc(F)c(Cl)c3)c2cc1OCC(=O)N1CCN(c2ccccc2)CC1 | 84.4% | 83.6% | 93.5% | 75% | 85.7% | 96% | 48.9% | 87.8% | 93.9% | 80.5% |
| COc1ccc(OC)c(Nc2nnc(-c3ccc(O)c(OC)c3)o2)c1 | 52.4% | 75% | 83.6% | 70% | 63.1% | 53.4% | 19.9% | 70.6% | 39.6% | 68.7% |
| NC(=O)c1c(NC(=O)c2ccc3ccccc3c2)sc2c1CCC(=O)C2 | 8.41% (active) | -12.1% (active) | 46.1% | 74.7% | 5.13% (active) | 104% | 42.7% | 23% | 49.6% | 85.3% |
| CCCNc1nc2ccccc2c2c1S(=O)(=O)c1ccc(Cl)cc1C2=O | 8.34% (active) | -10.2% (active) | 3.78% (active) | 8% (active) | 13.1% | 32.2% | 24.6% | -17% (active) | 7.32% (active) | 8.31% (active) |
| O=C(Nc1ccccc1)Nc1ncnc2c1ncn2-c1ccc(Cl)cc1 | 74.1% | 100% | 83.7% | 74.5% | -29.6% (active) | 75.4% | 78.5% | 99.5% | 79.8% | 74.6% |
| Fc1cnccc1C1CC(c2ccc(N3CCNCC3)cc2)=NN1 (stereo not given) | 90.4% | 92.5% | 95.1% | 111% | 108% | 85% | 68% | 98.8% | 89.2% | 106% |
| CCn1cc(C(=O)NNC(=S)Nc2ccc(C)cc2)c(=O)c2ccc(C)nc21 | 104% | 98.9% | 95.6% | 107% | 102% | 106% | 95.7% | 103% | 95.8% | 95.6% |
| Clc1ccc2c(c1)C(c1c[nH]c3ccccc13)(c1c[nH]c3ccccc13)CCO2 | 63.8% | 42.3% | 58.6% | 96% | 73.3% | 39.6% | 85.8% | 81.2% | 76.6% | 92.2% |
| Cc1ccc(C[P+](c2ccccc2)(c2ccccc2)c2ccccc2)cc1 | -3.87% (active) | -17.6% (active) | 15.6% | 7.45% (active) | 1.45% (active) | 6.84% (active) | 18.7% | 5.95% (active) | 8.62% (active) | 93.5% |
| O=C(/C=C/c1cccs1)Nc1ncc(Cc2ccccc2F)s1 | 26.1% | 23.7% | 29.8% | 34.5% | 48% | 27.5% | 35.4% | -6.37% (active) | 16% | 11.6% |
| COc1cc2c(c(OC)c1OC)CCC(c1cccc(C(=O)Nc3ccc(C#N)cc3)c1)O2 (stereo not given) | 16.9% | 14.4% | 28.5% | 79.3% | 35.3% | 73.2% | 68.9% | 65.6% | 72.3% | 19% |
| CCOC(=O)NC(C)C | 112% | 113% | 103% | 90.5% | 107% | 117% | 91.2% | 112% | 111% | 93.5% |
| O=C1/C(=C/c2ccccc2Br)COc2ccc(O)cc21 | 10.3% | 1.71% (active) | 55.5% | 91.9% | 77.8% | 128% | 78.6% | 54.5% | 70.5% | 46.9% |
| O=C1Nc2ccccc2/C1=C/c1nc2ccccc2c(=O)[nH]1 | 31% | 85.9% | 93.4% | 125% | 94.5% | 96% | 69.5% | 90.9% | 93.4% | 97% |
| CCN1C(=S)N(c2ccccc2)C2C1NN=c1s/c(=C3\C(=O)N(C(C)C)c4ccccc43)c(=O)n12 (stereo not given) | 46.2% | 97.4% | 54.1% | 93.9% | 1.68% (active) | 104% | 71% | 84.2% | 54.8% | 64.1% |
| COc1ccc(C/C(C)=C(/c2ccc(OCCN(C)C)cc2)c2ccc(OC(=O)NCc3ccccc3)cc2)cc1 | -46% (active) | 32.9% | 77.4% | 92% | 78.4% | 81.4% | 85.3% | 63.9% | 56.2% | 77.2% |
| COc1ccc(/C=N\Nc2nc(SCCC(C)C)nc(-c3ccc(OC)cc3)c2C#N)cc1 | 4.53% (active) | 54.4% | 39.5% | 63.3% | -57.2% (active) | 56.9% | 34.5% | 12.8% | 29.4% | 74.8% |
| Cn1ccc(=O)c(C(=O)Nc2nsc3ccc([N+](=O)[O-])cc23)c1 | 55.9% | 61.6% | 59.3% | 84% | 53.4% | 30.8% | 27.3% | 75.6% | 54.7% | 68% |
